Screening data deposited in PubChem by ICCB-Longwood Screening Facility, Harvard Medical School.
Bm FixLJ act: increases Burkholderia fixLJ two-component signaling; z-score (test concentration not listed); B. multivorans fixK-promoter GFP reporter, 18 h; hits give high values; 29,000 compounds, 0.3% hits; AID 1918990;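 active = replicate mean overnight rise in green fluorescent reporter signal, 3 or more SD over negative controls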
* = called active by the depositor. Many of the other results were omitted from the sample, so hits are more common in it than they were.

For CCCCNc1cc(NC2CCCCC2)c2c3c(onc13)-c1ccccc1C2=O the results were Bm FixLJ act 4.15*.
`Cc1cc(C)c(C(=O)N2CCCC(CCC(N)=O)C2)c(=O)[nH]1` (stereo unspecified) gave Bm FixLJ act -0.96.
For O=C1c2ccccc2-c2onc3c(NCCO)cc(NC4CCCCC4)c1c23 the results were Bm FixLJ act -1.7.
`Cn1cc(CCCNc2cc(-c3ccccc3)nc3ccnn23)cn1` gave Bm FixLJ act -0.13.
CSc1ccc(-c2ccc(C(=O)NC3CCN(CCO)CC3)cc2)cc1 was read as Bm FixLJ act -1.15.
COc1ccccc1Nc1nc2ccc(Cl)cc2nc1-n1nc(C)cc1C was read as Bm FixLJ act 3.21*.
CCc1ccc(-c2nn(-c3ccc(OC)cc3)c3c2cnc2ccc(OC)cc23)cc1 was read as Bm FixLJ act 1.08.
O=C(Nc1onc2c1CCCC2)c1ccc(Cl)cc1 was read as Bm FixLJ act -1.29.
`CS(=O)(=O)CC(O)c1cc2n(n1)CCN(C1CCCCCC1)C2` (stereo unspecified) gave Bm FixLJ act 0.14.
For COc1ccccc1NC(=O)c1sc2nc3c(cc2c1N)CCCCCC3 the results were Bm FixLJ act -2.17.
For Cc1nc(SCc2cccc(Cl)c2)nc2c1CCCC2 the results were Bm FixLJ act 3.02*.
CCc1ccc(C2Sc3ccccc3NC3=C2C(=O)c2ccccc23)cc1 (stereo unspecified) was read as Bm FixLJ act 3.32*.
Screening COc1cc2c(cc1OC)C1(CCN(C(=O)c3c(O)cccc3O)CC1)OCC2 returned Bm FixLJ act -0.09.
Screening COc1cccc(OCC2CCCN(C(=O)c3ccoc3C)C2)c1 (stereo unspecified) returned Bm FixLJ act -1.23.
For O=C1C(O)=C(O)C(=O)C(O)=C1O the results were Bm FixLJ act 7.43*.
Cc1cccc(N2CCN(S(=O)(=O)c3cc(Cl)ccc3Cl)CC2)c1C was read as Bm FixLJ act 0.22.
O=C(C1CC1)N1CCc2cc(Br)cc(S(=O)(=O)N3CCN(c4cccc(Cl)c4)CC3)c21 was read as Bm FixLJ act -1.06.
For COc1cccc(N2CCN(C(=O)NCc3ccccn3)CC2(C)C)c1 the results were Bm FixLJ act -1.13.
`O=C(Cn1ncc2c3ccccc3n(Cc3ccc(Cl)cc3)c2c1=O)NCc1cccs1` gave Bm FixLJ act 8.25*.
O=c1oc2c3c(ccc2c2ccccc12)OCN(Cc1ccccc1Cl)C3 was read as Bm FixLJ act 0.8.
For CN1CCN(C(=O)Cn2ncc3c4ccccc4n(Cc4ccc(F)cc4)c3c2=O)CC1 the results were Bm FixLJ act -1.66.
Screening Cc1ccc2c(CCNC(=O)CCC3=NNC(=O)CC3)c(C)[nH]c2c1C returned Bm FixLJ act -0.58.
Screening COCCn1cnnc1CNC(=O)Nc1ccc(C(=O)N2CCCC2)cc1C returned Bm FixLJ act -1.96.
N#C/C(=C\c1ccc(-c2ccc(F)cc2F)o1)c1nc2ccccc2[nH]1 was read as Bm FixLJ act 13.8*.
`COc1ccc(CN2COc3ccc4c(-c5ccccc5)cc(=O)oc4c3C2)cc1` gave Bm FixLJ act 3.7*.
CO[C@@]12CCC(OCC3CC3)CC1N(C(=O)Cn1ccc(C)n1)CC2 (stereo partly specified) was read as Bm FixLJ act 1.02.
Screening COc1ccc(S(=O)(=O)N2CCC[C@]3(CCCC3O)C2)cc1Cl (stereo partly specified) returned Bm FixLJ act -0.18.
`COc1ccc(Nc2nc3ccccc3nc2NS(=O)(=O)c2ccc(C)cc2)c(OC)c1` gave Bm FixLJ act -0.4.
CC1CCN(C(=O)Cn2ncc3c4ccccc4n(Cc4ccc(Cl)cc4)c3c2=O)CC1 was read as Bm FixLJ act 7.34*.
Screening O=C(Cn1ncc2c3ccccc3n(Cc3ccccc3)c2c1=O)NCc1ccccc1 returned Bm FixLJ act -2.92.
Screening Cc1nc(CN2CCOc3c(O)cc(-c4ccccc4C)cc3C2)no1 returned Bm FixLJ act -1.06.
Screening CCNc1cc(N2CCN(C3CCCCC3)CC2)c2noc3c2c1C(=O)c1ccccc1-3 returned Bm FixLJ act -1.12.
Screening COc1ccccc1CCNC(=O)CCc1c(C)c2cc3c(C)c(C)oc3cc2oc1=O returned Bm FixLJ act 0.85.
`Cc1ccc2nc(Nc3cccc(Cl)c3C)c(-n3nc(C)cc3C)nc2c1` gave Bm FixLJ act 0.62.
Cc1ccc2cc(C3(O)CCN(C(=O)CCc4cccnc4)CC3)ccc2n1 was read as Bm FixLJ act 0.28.
For CCOc1ccc(-c2nn(-c3ccc(F)cc3)c3c2cnc2ccc(F)cc23)cc1 the results were Bm FixLJ act -1.63.
`O=C1CCC(C(=O)N2CCC(CNC(=O)c3csc4ccccc34)CC2)N1` (stereo unspecified) gave Bm FixLJ act 0.59.
`N#C/C(=C\c1ccc(-c2ccccc2C(=O)O)o1)c1nc2ccccc2[nH]1` gave Bm FixLJ act -1.6.
O=C(O)c1ccccc1Nc1cccc(C(F)(F)F)c1 was read as Bm FixLJ act -1.52.
